Reference: PubChem BioAssay (NCATS)
Results filed as inconclusive are left out. Active and inactive are the calls of the source. Calls follow the shape of the dose curve; as a rule, active = well fitted curve in the direction sought with a large enough effect; inconclusive = small, poorly fitted or top-dose-only effect, or another doubt; inactive = no such curve, though single readings can be large; an effect the other way counts as inactive or inconclusive.

Key:
[1] = Cell Viability - LYMP1-003 - Assay at 24 hr (AID 963)
How it was run: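 Cells seeded at 2500/well, 5 hr at 37 C; compounds added; 24 hr at 37 C; CellTiter-Glo added, 30 min room temperature; luminescence read. Decrease in ATP taken as cytotoxicity, AC50 from Hill modelling.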

[2] = Cell Viability - LYMP2-003 (AID 965);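 also: cells exposed to compounds for 24 h before reading; nearly all actives have a fitted effect of over 50% in size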
How it was run: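 CellTiter-Glo luminescence (cellular ATP) after 24 h compound exposure at 37 C in complete medium; 2500 cells/well, 5 h settling beforehand. Concentration-response fitted to standard Hill equation for AC50. Tetraoctylammonium bromide served as positive control.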

[3] = Cell Viability - LYMP2-004 (AID 966); also: nearly all actives have a fitted effect of over 65% in size
How it was run: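 Cells seeded 2500/well, rested 5 hr at 37 C, dosed across a concentration series, incubated 24 hr at 37 C, then CellTiter-Glo added for 30 min at room temperature and luminescence read. Hill fitting gave AC50.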

[4] = Cell Viability - LYMP2-005 (AID 967); also: series mostly up to about 92 µM
How it was run: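 Steps: seed 2500 LYMP2-005 cells/well, incubate 5 h at 37 C, add compound, incubate 24 h at 37 C, add CellTiter-Glo, wait 30 min at RT, read luminescence. Concentration-response data fitted to Hill equation for AC50.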

[5] = Cell Viability - LYMP2-009 (AID 968); also: series mostly up to about 92 µM; nearly all actives have a fitted effect of over 55% in size
[6] = Cell Viability - LYMP2-011 (AID 969); also: nearly all actives have a fitted effect of over 60% in size
How it was run: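 2500 cells/well, 5 hr 37 C; compound added, 24 hr 37 C; CellTiter-Glo 30 min RT; luminescence. qHTS concentration-response, Hill-equation AC50. Tetraoctylammonium bromide positive control.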

[7] = Cell Viability - LYMP2-013 (AID 970); also: series mostly up to about 92 µM; nearly all actives have a fitted effect of over 55% in size
How it was run: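 qHTS; 2500 lymphoblastoid cells/well; 5 hr 37 C settle; cpd 24 hr 37 C; CellTiter-Glo, 30 min RT; luminescence. AC50 = Hill fit.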

[8] = Cell Viability - LYMP2-015 (AID 971); also: nearly all actives have a fitted effect of over 55% in size
How it was run: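 Luminescent ATP read-out (CellTiter-Glo) served as the viability measure after lymphoblastoid cells were exposed to compounds for 24 hours at 37 C. Concentration-response data were fitted with the Hill equation to give AC50.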

[9] = Cell Viability - LYMP2-017 (AID 972); also: series mostly up to about 92 µM; nearly all actives have a fitted effect of over 55% in size
How it was run: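 2500 cells/well, 5 h 37 C; cpd 24 h 37 C in complete medium; CellTiter-Glo, 30 min RT; luminescence (ATP). AC50 via Hill fit, qHTS.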

[10] = Cell Viability - LYMP2-019 (AID 973); also: nearly all actives have a fitted effect of over 55% in size
How it was run: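 Luminescent ATP read-out (CellTiter-Glo, 30 min room temperature) served as the viability measure after 24 hr treatment of lymphoblastoid cells at 37 C. Concentration-response data were fitted to the Hill equation for AC50.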

[11] = Cell Viability - LYMP2-021 (AID 974)
How it was run: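 Plate 2500 lymphoblastoid cells per well and incubate 5 hr at 37 C. Add compounds over a concentration range and incubate 24 hr at 37 C. Add CellTiter-Glo, wait 30 min at room temperature, read luminescence.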

[12] = Cell Viability - LYMP2-023 (AID 975)
How it was run: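 2500 cells/well, 5 hr 37 C; cpd 24 hr 37 C; CellTiter-Glo, 30 min RT; luminescence. qHTS conc-response, Hill fit -> AC50. Pos ctrl tetraoctylammonium bromide.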

[13] = Cell Viability - LYMP2-025 (AID 976); also: series mostly up to about 92 µM
How it was run: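 Seed 2500 LYMP2-025 cells/well; 5 hr at 37 C; add compound; 24 hr at 37 C; add CellTiter-Glo; 30 min RT; read luminescence. AC50 from Hill-modelled concentration-response.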

[14] = Cell Viability - LYMP2-002 (AID 977); also: series mostly up to about 92 µM
How it was run: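 Luminescent ATP readout (CellTiter-Glo, 30 min room temperature) after 24 h compound exposure at 37 C of a human lymphoblastoid line, 2500 cells/well. AC50 values derived by standard Hill fitting of qHTS concentration-response data.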

[15] = Cell Viability - LYMP2-006 (AID 978); also: series mostly up to about 92 µM; nearly all actives have a fitted effect of over 60% in size
How it was run: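 qHTS, 1536-well; 2500 cells/well, 5 hr 37 C; cpd 24 hr 37 C; CellTiter-Glo 30 min RT; luminescence. Tetraoctylammonium bromide pos. ctrl. AC50 via Hill eqn.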

[16] = Cell Viability - LYMP2-007 (AID 979);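 also: cells exposed to compound for 24 h before reading; nearly all actives have a fitted effect of over 60% in size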
How it was run: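 Luminescent ATP signal (CellTiter-Glo) serves as the viability read-out after 24 hr compound treatment of lymphoblastoid cells in complete medium at 37 C. Concentration-response data were fitted to the Hill equation to give AC50 values.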

[17] = Cell Viability - LYMP2-008 (AID 980); also: nearly all actives have a fitted effect of over 60% in size
How it was run: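 qHTS, human lymphoblastoid line, 2500 cells/well; 5 hr preincubation, 24 hr compound, 37 C. CellTiter-Glo ATP luminescence. AC50 via Hill equation. Tetraoctylammonium bromide positive control.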

[18] = Cell Viability - LYMP2-010 (AID 981); also: nearly all actives have a fitted effect of over 55% in size
How it was run: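 Luminescent ATP signal (CellTiter-Glo) served as the viability read-out. Cells of the human lymphoblastoid line were treated with compound over a concentration range for 24 hours at 37 C, and AC50 values came from Hill-equation modeling.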

[19] = Cell Viability - LYMP2-012 (AID 982)
[20] = Cell Viability - LYMP2-014 (AID 983); also: series mostly up to about 92 µM; nearly all actives have a fitted effect of over 50% in size
How it was run: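 Luminescent ATP signal (CellTiter-Glo, 30 min at room temperature) serves as the viability read-out after 24 hr compound exposure at 37 C. Cells were seeded at 2500 per well and settled 5 hr beforehand.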

[21] = Cell Viability - LYMP2-016 (AID 984); also: nearly all actives have a fitted effect of over 55% in size
How it was run: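 qHTS, 1536-well: 2500 LYMP2-016 cells/well, 5 hr 37 C, compound added, 24 hr 37 C, CellTiter-Glo 30 min RT, luminescence. Tetraoctylammonium bromide positive control. AC50 via Hill fit.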

[22] = Cell Viability - LYMP2-018 (AID 985); also: nearly all actives have a fitted effect of over 50% in size
How it was run: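 Luminescent ATP signal (CellTiter-Glo, read after 30 min at room temperature) reports viable cells after 24 hr compound treatment at 37 C. Concentration-response data were fitted to the standard Hill equation for AC50.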

[23] = Cell Viability - LYMP2-020 (AID 986)
How it was run: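 Luminescent ATP signal (CellTiter-Glo, 30 min at room temperature) is the read-out after 24 h compound treatment of lymphoblastoid cells at 37 C. AC50 values come from Hill-equation fits across concentrations.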

[24] = Cell Viability - LYMP2-022 (AID 987); also: nearly all actives have a fitted effect of over 55% in size
How it was run: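 qHTS: human lymphoblastoid cells 2500/well; 5 hr 37 C; cpd added; 24 hr 37 C; CellTiter-Glo, 30 min RT; luminescence. AC50 via Hill fit; tetraoctylammonium bromide positive ctrl.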

[25] = Cell Viability - LYMP2-024 (AID 988); also: nearly all actives have a fitted effect of over 60% in size
How it was run: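 Steps: seed 2500 cells/well, 5 hr 37 C; add compound, 24 hr 37 C; add CellTiter-Glo, 30 min room temperature; read luminescence. AC50 derived by Hill modelling of concentration-dependent ATP loss.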

[26] = Cell Viability - LYMP2-026 (AID 989); also: nearly all actives have a fitted effect of over 50% in size
How it was run: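 Luminescent ATP signal (CellTiter-Glo, 30 min room temperature) measures viable lymphoblastoid cells after 24 hr compound treatment at 37 C. Decreased ATP reflects acute toxicity; AC50 values come from Hill-equation modeling.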

Measured: outcome

CO[C@H]1/C=C/O[C@@]2(C)Oc3c(C)c(O)c4c(O)c(c(/C=N/N5CCN(C)CC5)c(O)c4c3C2=O)NC(=O)/C(C)=C\C=C\[C@H](C)[C@H](O)[C@@H](C)[C@@H](O)[C@@H](C)[C@H](OC(C)=O)[C@@H]1C
inactive: all assays above
